Compound activity from PubChem BioAssay.
Pf Dd2 growth – qHTS Primary assay for Inhibitors of Plasmodium falciparum Dd2 growth in vitro; P. falciparum Dd2 growth, SYBR Green, 72 h; Potency, µM (titrated, usually from 28.9 µM), without a hit: top-dose activity, negative = inhibition, hits mostly inhibitors; actives 4.3% (n = 120,000); AID 1347417, 2020; active = well fitted inhibition curve with a large enough effect;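 also: plate controls were DMSO vehicle for no effect and reference drug for full effect; nearly all actives have a fitted effect of over 65% in size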
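Readout: SYBR Green fluorescence, 485 nm excitation, 535 nm emission, after ~16 h lysis at 37C. Before that, Dd2-infected red cells (2.5% hematocrit) grew 72 h with compound, 29 uM top final concentration.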
An asterisk follows results filed as active; i = inactive; [ ] = dose if it differs, or a comment. The full list was thinned out, with hits kept by preference. Potency is read from the fitted curve at half-maximal effect.

SMILES | Pf Dd2 growth
CC1(C(=O)NCc2ccsc2)CCOCC1 | 15%[44.1 µM]
COc1ccc(-n2nc(C3CCN(Cc4cccnc4)CC3)[nH]c2=O)cc1 | -13%
CC1(CCCCc2ccccc2)COc2ccc(C(=O)NC3CC3)cc2N1 (stereo not given) | -32%[44.1 µM]
Cc1nc(N2CCC(NC(=O)c3cccnc3)CC2)cc(C(F)(F)F)n1 | i
COCCN1C(=O)c2ccccc2C(C(=O)Nc2cccc(NC(C)=O)c2)C12CCCCC2 (stereo not given) | i
CN(Cc1ccccc1)C1(C(=O)NC2CCC(O)CC2)Cc2ccccc2C1 (stereo not given) | -23%
O=C(Cn1cc(C(=O)c2ccco2)c2ccccc21)Nc1ccccc1C(F)(F)F | -27%
COc1ccccc1-c1[nH]nc2ncc(C(=O)N(C)c3ccccc3)nc12 | -22%[44.1 µM]
COc1ccc(-c2nc3c(c(=O)[nH]2)CCN(C(=O)Nc2cc(F)cc(F)c2)C3)cc1 | i
Cc1noc(C)c1CC(=O)N(C)C1CCc2nn(CC3CC3)c(=O)n2CC1 (stereo not given) | 23%
COc1ccc2nc(C[C@@H]3C[C@@H](C(C)C)[C@H](CNC(=O)CC4(CC(=O)O)CCCC4)C=C3C)[nH]c2c1 | i
CC1(C(=O)N2CCCC2)CCCc2cnc(Nc3ccccc3)nc21 (stereo not given) | -5%[44.1 µM]
O=C(NCC1CCOCC1)C1CC(=O)N(c2n[nH]c3cccc(F)c23)C1 (stereo not given) | -13%
OCc1cccc(-c2ccc3ncc(Nc4ccccc4Cl)n3n2)c1 | 4µM*
COc1ccc(C(=O)N2CCn3c(nnc3[C@@H]3C[C@@H](O)CN3C(C)C)C2)cn1 | 22%
Cc1cccc(-n2ccnc2SCC(=O)Nc2ccc(F)cc2F)c1C | 3%
Cc1cccc(Nc2nnc(-c3ccc(C)c(S(=O)(=O)N4CCN(C)CC4)c3)c3ccccc23)c1 | 10µM*
Cc1c2cnn(-c3ccccc3)c(=O)c2c(C)n1CC(=O)N1CCN(c2cccc(Cl)c2)CC1 | 25%
COc1ccc(C(=O)N2CC[C@@H]3NC(=O)[C@H]4C[C@H](NC(=O)C5CCCCC5)CN4C(=O)[C@H]32)cc1 | 13%
O=C(c1n[nH]c2ccccc12)N1CCC(c2nc(C3CCOCC3)no2)C1 (stereo not given) | i
COc1ccc(CN2Cc3cc(NC(=O)Cc4ccc(F)cc4)ccc3OCC2=O)c(OC)c1 | i
O=C(NCc1nnc2c(-c3nc(C4CC4)no3)cccn12)c1cccc(F)c1 | i
CCN(c1ccc2c(c1)OCO2)C1CN(C(=O)OC(C)(C)C)C1 | -14%
CC(=O)Nc1ccc(S(=O)(=O)NC[C@H]2C[C@@H]3CCN2C[C@@H]3c2cc(-c3ccco3)nc(C)n2)cc1 | i
Cc1cc(S(=O)(=O)C(CNC(=O)c2ccc(OC(C)C)cc2)c2cccs2)ccc1F (stereo not given) | 5µM*
SMILES | Pf Dd2 growth
O=C1CC(c2noc(-c3ccc(C(F)(F)F)cc3)n2)CN1C1CCCCC1 (stereo not given) | i
COC(=O)c1ccc(Cl)cc1NC(=O)N1CCC(CN2CCC(C)CC2)CC1 | 10µM*
Cc1c(C(=O)Nc2ccc(F)cc2)sc2nc[nH]c(=O)c12 | 15%
CCCCn1c(NCc2ccc(OC)cc2O)nc2ccccc21 | 7.9µM*
CCOC(=O)C[C@@H]1C[C@@H](C(C)C)[C@H](CNC(=O)C2CC2)C=C1C | -16%[44.1 µM]
Cc1ccc(-c2nnc(Nc3ccc(Br)cc3)c3ccccc23)cc1S(=O)(=O)N1CCN(C)CC1 | 5.6µM*
Cc1ccc(S(=O)(=O)c2nc(-c3ccco3)oc2SCC(C)C)cc1 | 7%
COc1ccc(C(=O)Nc2nc3n(n2)C(c2ccc(F)cc2)C=C(c2ccc(Cl)cc2)N3)cc1 (stereo not given) | 5µM*
CCN(CC)c1ccc(-n2nc3cc(C)c(NC(=O)c4ccccc4F)cc3n2)cc1 | 1.4µM*
CCOc1ccc(NC(=O)Cn2cc(C(=O)c3ccc(F)cc3)c(=O)c3cc4c(cc32)OCCO4)cc1 | 9%
O=C(CC1CCN(C(=O)C2(c3ccccc3)CC2)C1)NC1CC1 (stereo not given) | 18%
CS(=O)(=O)N1CCOc2ccc(CCC(=O)NCCN3CCOCC3)cc2C1 | 7%
O=C1NC2(CCCN(Cc3cccnc3)C2)Oc2ccccc21 (stereo not given) | -15%[44.1 µM]
Cc1ccc(OCCC2CCN(C(=O)CC(F)(F)F)C2)cc1 (stereo not given) | -23%
Cc1ccc(C(=O)N2C3CCCC2CC(=O)C3)cc1 | 2%[44.1 µM]
Cc1ccc(C(=O)NC2CCN(c3cc(-c4cccs4)[nH]n3)C2)cc1F (stereo not given) | i
C=CCN(C)C(=O)C[C@@H]1c2nc(NC(=O)COC)sc2C[C@@H]2[C@](C)(CO)[C@H](O)CC[C@]21C | -8%
COCCN1C(=O)[C@@H]2C[C@@H](CN2Cc2cccc(OC)c2)Oc2ccccc21 | 10µM*
Cc1cncc(C(=O)N2CCC3(CC2)CN(C2CCC2)CC3CO)c1 (stereo not given) | 9%
CC(C)N1C[C@H](O)C[C@H]1c1nnc2n1CCN(C(=O)CC1CCCCC1)C2 | 30%
CN1C[C@H](NCc2ccc(C(F)(F)F)cc2)CCC[C@@H](C(=O)N(C)Cc2cccnc2)CC1=O | -7%
Cc1ccc(NC(=O)N2CCCC(c3nccn3Cc3ccncc3)C2)cc1C (stereo not given) | 3%
Cc1ccc(OCc2nc(C3CN(C(=O)c4cc(C)nn4C)C3)no2)cc1 | 20%
Cc1ccccc1CC(=O)N1CCC2(CC1)N=C(c1cccc(Br)c1)NO2 | -21%
O=C(Cn1ccn2nc(-c3ccccc3)c(CO)c2c1=O)Nc1cc(F)cc(F)c1 | i
SMILES | Pf Dd2 growth
COc1cc2c(c(OC)c1)C(c1cc(OC)c(OC)c(OC)c1)CC(=O)N2 (stereo not given) | -26%
COc1ccc(-c2cnc3[nH]cc(CC(N)=O)c3c2)cc1OC | 0.63µM*
COc1ccc(CNC(=O)C[C@@H]2C[C@H]3O[C@H](CNC(=O)NC(C)C)[C@@H](O)[C@H]3O2)cc1 | -11%[44.1 µM]
Cn1c(=O)c2c(-c3cccc(Br)c3)n(C(C)(C)CO)cc2n(C)c1=O | -5%
O=C(NCc1ccc2c(c1)OCO2)c1ccc2c(c1)N(Cc1cccc(Cl)c1)C(=O)c1ccccc1S2 | 10µM*
CCn1cc(CN2CC(Oc3ccc(-c4noc(-c5ccncc5)n4)cc3)C2)cn1 | 1.8µM*
CC1CCC(NC(=O)c2ccc3c(c2)N(Cc2ccccc2F)C(=O)c2ccccc2S3(=O)=O)CC1 (stereo not given) | -14%
O=[S+]1([O-])NCC2(CCN(Cc3ccc(F)cc3)CC2)Nc2ccccc21 | 8.9µM*
CCc1ccc2oc(-c3cccc(NC(=O)COc4ccccc4Cl)c3)nc2c1 | 42%
O=C1CCCN1CCCN1C(=O)[C@H]2CN(Cc3cccc(F)c3F)C[C@H]2C1=O | 5%
O=C(NCc1ccc2c(c1)OCO2)c1ccc2c(c1)N(Cc1ccccc1)C(=O)c1ccccc1S2=O (stereo not given) | 30%
O=C(NCc1ccncc1)C1CN(Cc2ccoc2)CC12CCOCC2 (stereo not given) | -23%
COCc1nc(-c2ccc(OC3CCN(C(=O)c4n[nH]c5ccccc45)C3)cc2)no1 (stereo not given) | 85%[5.79 µM]
CCN1CCN(Cc2cc3ccc(C)cc3nc2-c2ccc(OC)c(OC)c2)CC1 | -29%
Cn1cc(-c2cnc(Nc3ccncc3)c3c2CCO3)cn1 | -1%[44.1 µM]
CC(=O)N1CCC(N[C@H]2C[C@@H](Cc3cc(CN4CCOCC4)on3)C2(C)C)CC1 | 5%[44.1 µM]
Cc1ccc(Cl)cc1N1CCN(C(=O)c2cnn(C)c2C2CCN(C(=O)OC(C)(C)C)CC2)CC1 | 4µM*
COc1cc(C)ccc1OCCSc1nc(-c2cccc(C)c2)nc2cc(=O)[nH]n12 | -1%
CCCOc1ccc(C(=O)NCC(c2ccc(OC)cc2)N2CCCCC2)cc1 (stereo not given) | -25%
O=C1NCCCCCCN(C(=O)c2ccncc2)[C@H]2CCCC[C@@H]12 | -10%
O=c1[nH]nc2n1CCN(S(=O)(=O)c1ccc3c(c1)OCCO3)CC2 | -14%
